Test systems include HCT-15 colon; HT29 colon; SNB-75 CNS; SNB-19 CNS; U251 CNS; SK-MEL-5 melanoma; UACC-62 melanoma; LOX IMVI melanoma; SK-MEL-28 melanoma; SK-MEL-2 melanoma; EKVX NSCLC; SN12C renal; UO-31 renal; TK-10 renal; ACHN renal; CAKI-1 renal; A498 renal; CCRF-CEM leukemia; MOLT-4 leukemia; PC-3 prostate.
Common to all, as to test: NCI-60 one-dose screen, 48 h (100 = growth as untreated, 0 = no growth, -100 = all killed)
Conditions in all cases: 10 µM unless noted

About 83,000 compounds went through this panel and 20% of them were active in at least one assay; those are over-represented in the sample as a whole.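 Cell lines were cultured in 96-well plates, exposed to a single compound concentration, and assessed for percent growth 48 hours later.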 Values without a mark were called inactive. Active and inactive are the calls of the source. How the source made its calls: active means growth percent below 10; inactive means the rest.

Regarding `Clc1cc(Cl)cc(N2N=C(c3cccc(Nc4ccncc4)c3)CC2c2ccc(Br)cc2)c1` (centres undefined), the growth was -66.5% (active) in the assay with HCT-15 colon; -12.2% (active) with HT29 colon; 78.3% in the assay on SNB-75 CNS; 85.8% in the assay on SNB-19 CNS; -29.8% (active) in the assay with U251 CNS; 79% in the assay on SK-MEL-5 melanoma. Also, the growth in the assay on UACC-62 melanoma is 102%; in the assay with LOX IMVI melanoma, -88.4% (active); with SK-MEL-28 melanoma, -21.8% (active); in the assay with SK-MEL-2 melanoma, 99.2%; with EKVX NSCLC, 67.8%; in the assay on SN12C renal, 58.3%. The growth was 52.1% in the assay on UO-31 renal; 71.4% in the assay with TK-10 renal; 46.3% with ACHN renal; 48.2% in the assay on CAKI-1 renal; 88.8% in the assay on A498 renal; -12.9% (active) in the assay on CCRF-CEM leukemia. Further, the growth in the assay on MOLT-4 leukemia was 3.97% (active).
In the case of `COc1ccc(-c2cnc(N)nc2-c2ccc(OC)cc2O)cc1`, the growth in the assay with HCT-15 colon was 101%; in the assay on HT29 colon, 85.6%; in the assay with SNB-75 CNS it was 91.5%; in the assay with SNB-19 CNS, 99.6%; in the assay on U251 CNS it was 92.2%; with SK-MEL-5 melanoma, 104%. For the same compound, the growth in the assay with UACC-62 melanoma was 93.4%; in the assay on LOX IMVI melanoma it was 86.1%; in the assay with SK-MEL-28 melanoma, 104%; in the assay on SK-MEL-2 melanoma, 112%; in the assay on EKVX NSCLC it was 96.8%; in the assay with SN12C renal, 98.5%. The growth in the assay on UO-31 renal was 70.2%; in the assay with TK-10 renal, 99.1%; in the assay with ACHN renal, 87.9%; in the assay on CAKI-1 renal it was 86.5%; in the assay with A498 renal it was 99.8%; in the assay on CCRF-CEM leukemia, 82.4%. Besides, the growth with MOLT-4 leukemia is 77.2%.
Turning to `COc1cccc(C(Cc2ccccc2)Nc2ccccc2)c1OC` (centres undefined), the growth in the assay with HCT-15 colon is 91.3%; with HT29 colon it was 73%; with SNB-75 CNS, 90.1%; in the assay with SNB-19 CNS it was 104%; in the assay with U251 CNS, 89.8%; with SK-MEL-5 melanoma it was 97.1%. Further, the growth is 88.7% in the assay on UACC-62 melanoma; 98.1% in the assay on LOX IMVI melanoma; 107% in the assay with SK-MEL-28 melanoma; 83% in the assay on SK-MEL-2 melanoma; 96.1% in the assay on EKVX NSCLC; 103% with SN12C renal. The growth in the assay on UO-31 renal was 85.4%; with TK-10 renal, 96.7%; in the assay with ACHN renal it was 106%; in the assay on A498 renal it was 90%; in the assay with CCRF-CEM leukemia it was 87.5%; in the assay on MOLT-4 leukemia, 78.6%.
As to `COc1ccc(-c2nc(N/N=C/c3cccc(Br)c3)nc(N3CCOCC3)c2C#N)cc1`, the growth with HCT-15 colon is 7.3% (active); with HT29 colon it was 21.5%; in the assay on SNB-75 CNS, -17.7% (active); in the assay with SNB-19 CNS it was 93.4%; in the assay on U251 CNS it was 52.4%; with SK-MEL-5 melanoma, 72%. Besides, the growth is 84.4% in the assay with UACC-62 melanoma; 91.3% in the assay on LOX IMVI melanoma; -8.47% (active) in the assay with SK-MEL-28 melanoma; 80.1% with SK-MEL-2 melanoma; 90.2% in the assay on EKVX NSCLC; 89.4% in the assay with SN12C renal. The growth in the assay with UO-31 renal is 43.5%; in the assay on TK-10 renal, 90.8%; in the assay with ACHN renal, 54.6%; with CAKI-1 renal, 59.6%; in the assay with A498 renal it was 45.1%; with CCRF-CEM leukemia it was 35.6%. Besides, the growth with MOLT-4 leukemia is 46.9%.
For `CCOc1ccc(/C=N/Nc2cc(C)nc3ccc(Cl)cc23)cc1`, the growth was -0.545% (active) in the assay on HCT-15 colon; 26.9% in the assay on HT29 colon; 101% with SNB-75 CNS; 76.1% in the assay on SNB-19 CNS; 8.99% (active) in the assay on U251 CNS; 66.2% with SK-MEL-5 melanoma. Moreover, the growth in the assay with UACC-62 melanoma is 68.2%; in the assay on LOX IMVI melanoma it was -85.6% (active); in the assay on SK-MEL-28 melanoma, 28.2%; with SK-MEL-2 melanoma, 91%; in the assay with EKVX NSCLC, 81.7%; in the assay with UO-31 renal it was 47.6%. The growth was 121% in the assay on TK-10 renal, 51.2% in the assay with ACHN renal, 78.2% with CAKI-1 renal and 0.25% (active) in the assay with CCRF-CEM leukemia.
Consider `COc1ccc(C2CC(c3cccc(Nc4ccncc4)c3)=NN2c2ccc(Cl)cc2)cc1` (centres undefined), for which the growth in the assay on HCT-15 colon is -53.3% (active); with HT29 colon, -20.2% (active); in the assay on SNB-75 CNS, 54.9%; in the assay on SNB-19 CNS it was 90.4%; with U251 CNS, -40% (active); with SK-MEL-5 melanoma, 61.3%. Moreover, the growth in the assay on UACC-62 melanoma was 97%; in the assay on LOX IMVI melanoma, -80.5% (active); in the assay with SK-MEL-28 melanoma it was -80.7% (active); with SK-MEL-2 melanoma, 80.4%; with EKVX NSCLC, 83.8%; in the assay with SN12C renal, 63.7%. In addition, the growth is 47.6% in the assay on UO-31 renal; 59.1% in the assay with TK-10 renal; 46.7% in the assay with ACHN renal; 24.5% with CAKI-1 renal; 70.1% in the assay on A498 renal; 4.44% (active) with CCRF-CEM leukemia. Moreover, the growth with MOLT-4 leukemia is -7.16% (active).
Regarding `N#CSCC1CC(O)(c2ccccc2)C(c2ccccc2)C(c2ccc(F)cc2)O1` (centres undefined), the growth in the assay with HCT-15 colon is 42.6%; in the assay on HT29 colon, 0.506% (active); in the assay with SNB-75 CNS, 62.6%; in the assay with SNB-19 CNS it was 76.8%; with U251 CNS, 32.4%; with PC-3 prostate, 15.9%. In addition, the growth was 57.3% in the assay on SK-MEL-5 melanoma; -15.5% (active) in the assay on SK-MEL-28 melanoma; 53.6% in the assay on SK-MEL-2 melanoma; 14% in the assay with EKVX NSCLC; -26.9% (active) with SN12C renal; 11.2% with UO-31 renal. Also, the growth with TK-10 renal is 0.365% (active); in the assay with CAKI-1 renal, 15.2%; with CCRF-CEM leukemia, 12.2%; in the assay on MOLT-4 leukemia, -22% (active).
On to `COc1cc(NCC(O)CN(CC(C)C)C2CCCC2)c2ncccc2c1` (centres undefined), for which the growth was 84.2% in the assay with HCT-15 colon; 78.3% with HT29 colon; 103% in the assay with SNB-75 CNS; 101% in the assay on SNB-19 CNS; 79.9% in the assay with U251 CNS; 93.1% in the assay with SK-MEL-5 melanoma. Further, the growth with UACC-62 melanoma is 98.9%; in the assay on LOX IMVI melanoma, 82.7%; in the assay on SK-MEL-28 melanoma, 103%; in the assay on SK-MEL-2 melanoma it was 98.3%; in the assay with EKVX NSCLC, 83.2%; in the assay on SN12C renal, 86.4%. Further, the growth is 71.7% in the assay on UO-31 renal; 110% in the assay on TK-10 renal; 80.2% with ACHN renal; 94.6% with CAKI-1 renal; 71.5% with A498 renal; 114% with CCRF-CEM leukemia.

(Values after PubChem BioAssay (NCI).)
